# This is one part of a sample in which hits are shown more often than they occur.
# LASV entry inh: inhibitors of Lassa virus binding or cell entry. Lassa virus pseudotype entry inhibition, cell reporter. Potency, µM (doses to about 37.9 µM), without a hit: at the top dose activity change, negative = inhibition, actives largely listed as inhibitors. actives 1.2% (n = 300,000). AID 540256; calls by dose curve; tested in HEK293 cells; also: potency is read from the fitted curve at half-maximal effect; % is scaled to controls: 0 for no effect and ±100 for the full control effect; nearly all actives have a fitted effect of over 50% in size
# Marburg entry inh: blocks Marburg virus binding to or entry into cells; Marburg virus pseudotyped entry inhibition, cell reporter; Potency, µM (titrated, usually from 37.8 µM), for inactives: at the highest dose activity change, negative = inhibition, most hits filed as inhibitors; actives 1.8% (n = 300,000); AID 540276; calls by dose curve; tested in HEK293 cells; also: potency is read from the fitted curve at half-maximal effect; % is scaled to controls: 0 for no effect and ±100 for the full control effect
# Cycloheximide cs: affects cycloheximide protein synthesis inhibition readout, counter-screen | cell reporter, cycloheximide protein synthesis inhibition counterscreen | actives 12% (n = 300,000) | max response, %; in the data active = max response mostly above about 13%, no sharp cut-off; inactive = mostly below about 14%; also: read at 38.3 µM for the half of the compounds with a filed dose; 0% is about no effect
# AMA1 RON2 block: inhibitors of Plasmodium falciparum AMA1-RON2 interaction; AlphaScreen AMA1-biotinylated RON2 peptide binding; actives 0.2% (n = 360,000); Potency, µM (series often up to 58.2 µM), inactives show at the highest dose activity change, negative = inhibition, actives largely listed as inhibitors; AID 720542; active = well fitted inhibition curve with a large enough effect; inconclusive = small, poorly fitted or top-dose-only effect; inactive = no such curve, though single readings can be large or run the other way;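 also: potency is read from the fitted curve at half-maximal effect; 0% = vehicle wells and -100% = peptide control; nearly all actives have a fitted effect of over 45% in size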
#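 AMA1 (3D7) with his tag at 25 nM final met compounds first, then biotinylated RON2 peptide at 25 nM; detection used donor plus acceptor beads, 10 µg/mL apiece, read by AlphaScreen after 30 min at room temperature.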
# Shiga inhibitor: Shiga toxin inhibition; Vero cells, Shiga toxin protein synthesis inhibition reporter; inhibition, % at 38.7 µM; actives 9.2% (n = 290,000); AID 2315; in the data active = inhibition mostly above about 28%, no sharp cut-off; inactive = mostly below about 43%; also: 0% is about no effect
# * marks the source's active call; other numbers are inactive results; ? = inconclusive; · = not tested or not shown; + = active, no number; ! = repeats disagree; [ ] = another dose, or the depositor's remark.
SMILES,LASV entry inh,Marburg entry inh,Cycloheximide cs,AMA1 RON2 block,Shiga inhibitor
CCCCn1c(N)c(N(CC)C(=O)c2ccccc2F)c(=O)[nH]c1=O,-1%,-21%[46.1 µM],28,6%,27
C1=Nc2ccccc2CN1c1ccccc1,-2%,5%,65*,27%,93*
O=S(=O)(c1cccc(F)c1)N1CCC(Oc2ccc(-n3cnnn3)cc2)CC1,1%[46.1 µM],-14%[46.1 µM],·,·,·
CCCc1cc(C(=O)NC2CCCC2)no1,·,·,41*,0%,86*
Cc1ccccc1Nc1nc(N2CCOCC2)nc(N2CCOCC2)n1,-29%[46.1 µM],6.3µM*,-2,0%,-2
Cc1cc(/C=C2\SC(=S)NC2=O)c(C)n1-c1ccccc1,?,?,44*,-24%,58*
CCCOc1ccc(C(=O)NCC(c2cccs2)N(C)C)cc1 (stereo not drawn),-2%,?,20*,0%,57
COc1ccc(CC(=O)OCC(=O)NC(=O)NC23CC4CC(CC(C4)C2)C3)cc1,-27%,1%,8,-8%,-18
CC(=O)n1cc(/C=N/NC(N)=S)c2ccccc21,14%,?,17,72%,-12
COc1ccc(NC(=O)C(=O)NCCCn2ccnc2)cc1,?,-4%[46.1 µM],4,-6%,20
CCCCN1C2=NC(c3ccccc3)CN2c2ccccc21 (stereo not drawn),-11%,?,·,-19%,·
Cc1ccc(SCC(=O)Nc2ccc(-c3nnc(-c4ccco4)o3)cc2)cc1,?,?,16*,-17%,43*
CC(=O)c1sc(N)c(C(=O)OC(C)C)c1C,?,-15%,19*,12%,24
Cc1cc(SCC(=O)c2ccccc2)nc(=O)[nH]1,·,·,63*,69%,85*
O=C(Nc1cnccn1)c1csc2ccccc12,?,13%,27*,?,111*
O=C1OC(C(=O)Nc2ccc(Cl)c(C(F)(F)F)c2)Cc2ccccc21 (stereo not drawn),?,21%[46.1 µM],·,·,·
COc1cccc(-c2cc(C(F)(F)F)n3nc(C(=O)N4CCCCC4c4cccnc4)cc3n2)c1 (stereo not drawn),·,?,19*,-1%,51*
CCOC(=O)N1CCN(C(=O)CCSc2ccccc2)CC1,?,-3%,54*,-4%,85*
C=CCn1c(SCC(=O)Nc2ccc(Br)cc2)nc(O)c(CC)c1=O,-7%[46.1 µM],-4%[46.1 µM],-4,1%,-9
N#CCOc1ccccc1/C=C/c1nc2ccccc2c(=O)[nH]1,?,?,30*,?,83*
O=C1N[C@H]2CC=C[C@H]2Nc2ccccc21,·,·,·,10%,·
Cc1nn(CC(=O)NNC(=O)c2cccc(Br)c2)c(C)c1[N+](=O)[O-],14%,6%,-1,27%,8
CCOc1ccc(-c2ccc(SCC(=O)NCC3CCCO3)nn2)cc1 (stereo not drawn),-4%,-23%[46.1 µM],37*,-7%,47
COc1cccc(N(C(=O)c2nc3nccc(C)n3n2)c2nc3ccccc3s2)c1,?,?,27*,-24%,67
O=C(Nc1ccc2c(c1)C(=O)N(c1ccccc1)C2=O)C1CCCO1 (stereo not drawn),?,14%,32*,-4%,33*
SMILES,LASV entry inh,Marburg entry inh,Cycloheximide cs,AMA1 RON2 block,Shiga inhibitor
COc1cc(-c2nc(CN(C)C(C)c3ccncn3)c(C)o2)ccc1F (stereo not drawn),-7%,?,-3,26%,-4
Cc1ccccc1OCCCn1c(=O)sc2ccccc21,12%,-15%[46.1 µM],66*,63%,106*
CN(C)C(=O)Nc1cnc2ccccc2c1,-12%,3%,-2,21%,9
Cc1c(N/N=C(\C#N)C(=O)c2ccc(Cl)cc2)c(=O)n(-c2ccccc2)n1C,?,4.1µM*,0,2%,15
COc1cccc(CNCC2CCCO2)c1 (stereo not drawn),·,·,-3,-4%,·
COc1ccccc1C(=O)N/N=C/c1ccc(Cl)s1,-1%,52%,49*,-1%,78*
CCN(CC)c1ccc(/C=C/[N+](=O)[O-])cc1,?,?,12*,24%,29
CCOc1ccc(N2C(=O)S/C(=C\c3ccc(O)c(OCC)c3)C2=O)cc1,·,·,-4,-5%,13
CC(=O)Nc1ccc(S(=O)(=O)N/N=C/c2cccnc2)cc1,·,·,-4,8%,-2
O=C(CCCc1ccccc1)Nc1ccccc1C(F)(F)F,?,5%[46.1 µM],13*,14%,·
c1cnc(SCCOc2ccc3c(c2)CCC3)nc1,?,?,36*,-3%,75*
CCCc1ccc(C(=O)/C=C/N(C)C)cc1,?,?,14*,10%,42*
Cn1c(SCC#N)nnc1-c1ccc2c(c1)OCO2,-8%,-9%,-2,5%,-3
O=C(O)CCCC(=O)Nc1ccc2c(c1)oc1ccccc12,·,·,-2,-2%,-4
Oc1ccc(/C=N/Nc2cc(N3CCOCC3)nc(N3CCOCC3)n2)cc1,-19%,6.5µM*,·,-10%,·
Cc1ccc(C(=O)CNc2ccc(Br)cc2)cc1,?,?,10,-9%,44*
CC(CCc1ccccc1)NC(=O)c1cc2sccc2n1C (stereo not drawn),4%,-14%,21*,?,37
O=C1CCCC/C1=C\Nc1ccc(S(=O)(=O)Nc2cnc3ccccc3n2)cc1,·,·,-1,-6%,27
COc1ccc(C(=O)C2CCCN(Cc3cnc(C)s3)C2)cc1OC (stereo not drawn),8%,1%[46.1 µM],-1,6%,-13
CCC(C(=O)NCCc1c[nH]c2ccc(C)cc12)c1ccccc1 (stereo not drawn),?,?,-1,-2%,-4
O=C(CSc1ccc(-c2ccco2)nn1)Nc1ccccc1F,·,·,21,-16%,0
Cn1c(-c2ccccc2)cnc1N,11%,10%[46.1 µM],29*,46%,35
Cc1cnc(NC(=O)c2ccc3c(c2)C(=O)N(Cc2ccco2)C3=O)s1,13%,2%,13*,-9%,3
COc1cccc(CNC(=O)CSC2=Nc3ccccc3C3=NC(C(C)C)C(=O)N23)c1 (stereo not drawn),-2%[46.1 µM],·,·,·,·
O=C(CCCN1CCC(O)(c2ccc(Br)cc2)CC1)c1ccc(F)cc1,·,·,·,22%,·
COc1ccc2nc(Nc3nc4cc5c(cc4s3)OCO5)sc2c1,13%,?,23*,23%,64*
Cc1cc(C)nc(SCc2cn3cc(Cl)ccc3n2)n1,?,15%,7,-6%,45
CCOC(=O)CC1C(=O)NC2CCCCC2N1C(=O)Nc1ccc(Cl)cc1 (stereo not drawn),3%,13%,28*,-2%,20
COc1cccc(Cc2nc3ccccc3nc2SCC(=O)N2CCCc3ccccc32)c1,-8%[46.1 µM],·,·,·,·
CCC(=O)NC(=S)Nc1cccc(C(C)=O)c1,18%,6%[46.1 µM],1,0%,-3
